In assay [1] the test system is Human papillomavirus type 1a protein E7 (residues 44-93). Briefly: small molecules binding HPV E7 44-93 – biochemical, small-molecule microarray, residues 44-93, 635 nm fluorescence, primary screen (AID 1108).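 Note: E7 fragment applied at 1 µg/mL in TBST for 1 h at 4 C; score combines spot fluorescence with its signal to noise ratio.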 Particulars: fluorescence 635 nm, higher = more signal.
The nature of assay [2]: hepatitis C replication reporter changes, two-sided – Huh7 cells, luciferase reporter, HCV replication inhibitor project, primary screen (AID 1109).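 Note: huh7 hepatoma cells harbouring a luciferase neomycin HCV replicon reporter; luciferase luminescence as measure of HCV replicon replication; test concentration not given here.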 Particulars: Huh7 HCV replicon luciferase reporter, 48 h; higher = more signal. A general note: In a reporter assay the amount or activity of a reporter protein is the signal.
The target of assay [3] is Left-right determination factor 2 (Homo sapiens) (UniProt O00292). Put plainly: small molecules binding LEFTY2 protein – biochemical, small-molecule microarray, 635 nm fluorescence scan, primary screen (AID 1110). As to conditions: higher = more signal.
The target of assay [4] is Calmodulin-1 (Homo sapiens) (UniProt P0DP23). Put plainly: small molecules binding calmodulin-1 with EGTA – biochemical, small-molecule microarray, Cy5-labelled CALM1, profiling panel (AID 1111).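 Note: labelled calmodulin applied in Tris saline Tween buffer holding calcium plus EGTA and DTT.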 Particulars: Cy5-CALM1 binding fluorescence, higher = more signal.
For assay [5] the target is unchanged. Put plainly: small molecules binding Ca-loaded calmodulin-1 – biochemical, small-molecule microarray, Cy5-labelled CALM1, plus calcium, artefact control for SMM control-protein annotation, profiling panel (AID 1112).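 Note: score merges spot fluorescence with signal to noise from triplicate slides.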 As to conditions: Cy5-CALM1 binding fluorescence, higher = more signal.
The nature of assay [6]: probe aWnt5a binding to arrayed compounds – biochemical, biotinylated probe, 635/667 nm fluorescence, primary screen (AID 1113).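 Note: score merges 667 nm fluorescence intensity with signal-to-noise per printed feature.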 As to conditions: small-molecule microarray, higher = more signal.
Assay [7] can be described thus: probe aShh binding to arrayed compounds – biochemical, biotinylated probe, 635/667 nm fluorescence, primary screen (AID 1114).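 Note: probe is biotin-labelled aShh protein from a stem cell growth factor screen; measures binding of labelled protein to compounds printed on the slide; score merges feature fluorescence at 667 nm with signal-to-noise.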 Particulars: small-molecule microarray, higher = more signal.
Assay [8] is described as follows: probe aNog binding to arrayed compounds – biochemical, biotinylated probe, 635/667 nm fluorescence, primary screen (AID 1115).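 Note: probe is biotinylated aNog protein used at 0.15 µg/mL for 1 h at 4 C; z-score combines 667 nm fluorescence of each spot with its signal to noise.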 Particulars: small-molecule microarray, higher = more signal.
Assay [9] addresses Torsin-1A-interacting protein 1 (Homo sapiens) (UniProt Q5JTV8). Briefly: compound microarray binding of lysate hLAP1 – cell lysate, small-molecule microarray, COS7 lysate, 635/667 nm fluorescence, primary screen (AID 1116). Particulars: 635 nm fluorescence, higher = more signal.
The target in assay [10] is Alpha-bungarotoxin (Bungarus multicinctus) (UniProt P60615). Briefly: compounds binding labelled alpha-BTX control protein – biochemical, small-molecule microarray, Alexa647 label, 635/667 nm fluorescence, artefact control for SMM control protein annotation, profiling panel (AID 1117). Particulars: alpha-BTX-A647 binding fluorescence, higher = more signal.
The target of the next assay is Albumin (Bos taurus) (UniProt P02769). Briefly: compounds binding labelled BSA control protein – biochemical, small-molecule microarray, Alexa647 label, 635/667 nm fluorescence, artefact control for SMM control protein annotation, profiling panel (AID 1118).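 Note: score merges 667 nm emission intensity and signal-to-noise per printed compound spot.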 Particulars: BSA-A647 binding, fluorescence 635 nm, higher = more signal.
Assay [11] can be described thus: probe aXIP binding to arrayed compounds – biochemical, NeuroSMM set, 635/667 nm fluorescence, primary screen (AID 1119).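 Note: probe is the protein aXip251-270 applied at 1 µg/mL to compound-printed slides; binding of probe to printed compounds measured as 667 nm fluorescence plus signal to noise.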 Particulars: small-molecule microarray, higher = more signal, called active from +8 up or from −8 down.
Assay [12] can be described thus: probe aNOTCH3 binding on compound microarray – biochemical, small-molecule microarray, 635/667 nm fluorescence, primary screen (AID 1120).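 Note: probe is a biotin-tagged antibody raised against NOTCH3 rather than NOTCH3 protein; score merges spot fluorescence near 667 nm with spot signal to noise.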 Particulars: higher = more signal.
Assay [13] can be described thus: probe aNOTCH2 binding on compound microarray – biochemical, small-molecule microarray, 635/667 nm fluorescence, primary screen (AID 1121).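 Note: score merges feature fluorescence read at 667 nm with its signal to noise.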 As to conditions: higher = more signal.
In assay [14] the target is Carbonic anhydrase 2 (Homo sapiens) (UniProt P00918). Briefly: compounds binding carbonic anhydrase 2 – biochemical, small-molecule microarray, Alexa647-labelled CAII, profiling panel (AID 1122). Particulars: CAII-A647 binding fluorescence, higher = more signal.
A short description of assay [15]: COS7 lysate on small-molecule microarray, probe aHis, 635 nm (AID 1123).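 Note: z-score combines 667nm fluorescence intensity with signal-to-noise per printed compound spot.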 Particulars: COS7 cell lysate, fluorescence, higher = more signal.
The nature of assay [16]: probe aLAP1 signal on lysate-treated microarray – cell lysate, small-molecule microarray, COS7 lysate, primary screen (AID 1124).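 Note: lysate comes from COS7 cells expressing LAP1 and is applied at 0.3 µg/mL; score merges spot fluorescence near 667 nm with signal-to-noise over triplicate slides.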 As to conditions: probe aLAP1, fluorescence, higher = more signal.
The test system of another assay is Sam68 (KHDRBS1). Briefly: compounds binding KHDRBS1 protein – biochemical, small-molecule microarray, 635 nm fluorescence, primary screen (AID 1125).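 Note: score merges 667 nm channel intensity with signal to noise over triplicate slides.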 As to conditions: higher = more signal.
Assay [17] deals with Chordin-like protein 2 (CHRDL2). Briefly: compounds binding chordin-like 2 – biochemical, small-molecule microarray, 635 nm fluorescence, primary screen (AID 1126).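 Note: printed compound slides probed with Chrdl2 protein at 4 µg/mL for 1 h at 4 C; score merges 667 nm emission intensity with signal to noise over three replicate slides.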 As to conditions: fluorescence 635 nm, higher = more signal.
Assay [18] has as its target Concanavalin-A (Canavalia ensiformis) (UniProt P02866). Put plainly: compounds binding concanavalin A lectin – biochemical, small-molecule microarray, Alexa647 label, 635 nm, artefact control for SMM control protein annotation, primary screen (AID 1127).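 Note: z combines 667 nm emission intensity with signal-to-noise across three replicate slides.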 Particulars: ConA-A647 binding fluorescence, higher = more signal.

The values below come from PubChem BioAssay.

The source made the active and inactive calls.

Sequence of Alpha-bungarotoxin (Bungarus multicinctus) (P60615 whole entry, looked up): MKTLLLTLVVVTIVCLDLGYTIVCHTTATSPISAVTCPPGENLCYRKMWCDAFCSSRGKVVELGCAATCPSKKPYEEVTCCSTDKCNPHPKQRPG
Sequence of Concanavalin-A (Canavalia ensiformis) (P02866 whole entry, looked up): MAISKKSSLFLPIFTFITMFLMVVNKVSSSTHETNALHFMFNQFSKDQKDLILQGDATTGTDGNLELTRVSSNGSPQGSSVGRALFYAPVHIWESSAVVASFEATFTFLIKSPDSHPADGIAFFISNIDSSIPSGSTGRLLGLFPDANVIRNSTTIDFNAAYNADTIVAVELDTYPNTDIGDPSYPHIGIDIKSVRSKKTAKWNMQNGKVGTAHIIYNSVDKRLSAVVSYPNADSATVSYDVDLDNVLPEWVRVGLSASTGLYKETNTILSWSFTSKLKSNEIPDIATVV
Sequence of Torsin-1A-interacting protein 1 (Homo sapiens) (Q5JTV8 whole entry, looked up): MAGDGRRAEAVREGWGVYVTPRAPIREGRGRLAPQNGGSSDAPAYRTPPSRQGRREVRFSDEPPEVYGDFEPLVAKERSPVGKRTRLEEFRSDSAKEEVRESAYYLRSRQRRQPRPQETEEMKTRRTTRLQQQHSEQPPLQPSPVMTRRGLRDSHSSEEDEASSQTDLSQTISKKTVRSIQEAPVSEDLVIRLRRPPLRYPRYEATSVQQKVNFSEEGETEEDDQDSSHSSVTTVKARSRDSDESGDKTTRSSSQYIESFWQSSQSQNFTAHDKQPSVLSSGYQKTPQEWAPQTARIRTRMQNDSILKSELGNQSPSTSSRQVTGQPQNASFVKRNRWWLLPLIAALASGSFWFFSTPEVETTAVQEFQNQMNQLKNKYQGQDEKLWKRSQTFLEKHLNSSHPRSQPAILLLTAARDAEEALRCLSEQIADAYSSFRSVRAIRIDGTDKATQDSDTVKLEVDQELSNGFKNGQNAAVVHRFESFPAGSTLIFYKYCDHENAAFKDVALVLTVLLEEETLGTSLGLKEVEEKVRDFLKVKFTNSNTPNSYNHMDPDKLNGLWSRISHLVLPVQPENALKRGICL
Sequence of Left-right determination factor 2 (Homo sapiens) (O00292 whole entry, looked up): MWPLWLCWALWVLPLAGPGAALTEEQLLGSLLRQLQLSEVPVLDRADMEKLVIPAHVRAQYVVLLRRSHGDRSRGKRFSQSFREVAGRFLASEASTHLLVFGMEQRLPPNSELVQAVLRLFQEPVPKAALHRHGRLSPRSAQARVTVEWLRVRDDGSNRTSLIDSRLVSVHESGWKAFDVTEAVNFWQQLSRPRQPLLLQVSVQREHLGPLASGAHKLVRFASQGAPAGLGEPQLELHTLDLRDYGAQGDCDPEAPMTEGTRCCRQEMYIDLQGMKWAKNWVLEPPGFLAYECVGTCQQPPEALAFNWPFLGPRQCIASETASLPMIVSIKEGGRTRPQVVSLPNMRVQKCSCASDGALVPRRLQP
Sequence of Albumin (Bos taurus) (P02769 whole entry, looked up): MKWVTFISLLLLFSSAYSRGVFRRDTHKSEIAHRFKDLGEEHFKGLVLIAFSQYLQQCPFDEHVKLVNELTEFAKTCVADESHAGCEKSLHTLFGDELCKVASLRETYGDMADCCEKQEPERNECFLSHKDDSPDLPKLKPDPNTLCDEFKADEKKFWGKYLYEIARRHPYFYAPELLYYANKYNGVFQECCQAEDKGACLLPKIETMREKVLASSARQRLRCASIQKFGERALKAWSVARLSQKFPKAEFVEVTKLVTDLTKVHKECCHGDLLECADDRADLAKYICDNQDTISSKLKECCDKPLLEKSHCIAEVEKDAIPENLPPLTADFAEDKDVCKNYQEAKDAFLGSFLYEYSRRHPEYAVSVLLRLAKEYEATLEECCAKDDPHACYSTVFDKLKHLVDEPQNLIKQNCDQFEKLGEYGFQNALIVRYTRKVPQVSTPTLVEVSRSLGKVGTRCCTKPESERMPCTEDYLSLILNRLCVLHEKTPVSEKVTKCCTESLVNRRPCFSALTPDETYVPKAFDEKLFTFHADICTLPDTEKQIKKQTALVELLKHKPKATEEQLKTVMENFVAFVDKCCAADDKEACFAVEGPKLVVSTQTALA

As for `CC(CCN1CCCc2nc(C)c(C)cc21)=NOC[C@@H](O)COCc1ccco1`, the composite z-score in [1] was -2.03; in assay [3], 1.73; in [4], 0.264; in [5] it was -2.31; in assay [6], 0.937; in assay [7], 2.26. Besides, the composite z-score was 1.75 in assay [8]; 2.57 in [9]; 1.94 in [10]; -1.47 with Albumin (Bos taurus); 1.67 in assay [12]; 0.826 in [13]. Besides, the composite z-score in [14] is -0.702; in assay [15] it was 1.37; in [16], 0.602; in the assay with Sam68 (KHDRBS1) it was -0.109; in assay [17] it was 1.58; in [18] it was -1.09. The z-score in assay [2] is -0.62. Also, in assay [11], the composite Z-score is 5.36 (inactive).
As to `CC(CCN1CCCc2nc(C)c(C)cc21)=NOC[C@@H](C)[C@H](OCc1ccccc1)C(C)C`, the composite z-score is -1.39 in [1]; -0.196 in assay [3]; -1 in assay [4]; -0.387 in assay [5]; -0.0685 in assay [6]; -0.138 in assay [7]. For the same compound, the composite z-score in [8] is -0.255; in assay [9], -0.187; in assay [10], -1.1; with Albumin (Bos taurus) it was -0.453; in assay [12] it was -0.0918; in assay [13], -0.0878. The composite z-score in [14] is -0.358; in [15], 0.816; in assay [16], -0.432; in the assay on Sam68 (KHDRBS1), -0.818; in [17], -0.621; in [18] it was -0.691. Besides, in [2], the z-score is -0.148. Moreover, the composite Z-score in assay [11] is 0.081 (inactive).
`COC(=O)CC=C[C@@H](C)[C@@H](C=NOC[C@@H](C)[C@H](OCc1ccccc1)C(C)C)OC`: the composite z-score in assay [1] is 0.281; in assay [3], 0.364; in [4], -0.481; in [5], -0.79; in [6], -0.096; in [7] it was -0.19. Further, the composite z-score is -0.116 in assay [8]; -0.062 in assay [9]; 0.215 in assay [10]; -0.469 in the assay with Albumin (Bos taurus); -0.0647 in assay [12]; -0.124 in assay [13]. Further, the composite z-score was -0.12 in assay [14]; 0.266 in assay [15]; -0.61 in assay [16]; 0.447 in the assay with Sam68 (KHDRBS1); 0.386 in assay [17]; 0.102 in assay [18]. Moreover, the z-score in assay [2] was -0.759. Also, the composite Z-score in assay [11] was -0.235 (inactive).
Turning to `CCN1C(=O)[C@H]2[C@H]3[C@H](O)[C@H](O)CC(=NOCC(C)C)[C@H]3CC[C@H]2C1=O`, the composite z-score is -0.0775 in assay [1]; 0.535 in [3]; -0.185 in assay [4]; -0.987 in assay [5]; -0.0542 in [6]; -0.138 in assay [7]. The composite z-score is -0.238 in assay [8]; 0.152 in [9]; -0.14 in assay [10]; -0.369 in the assay with Albumin (Bos taurus); 0.108 in assay [12]; -0.204 in assay [13]. In addition, the composite z-score in assay [14] was -0.15; in assay [15] it was -0.302; in assay [16], 0.0041; with Sam68 (KHDRBS1) it was 0.0597; in assay [17], 0.843; in assay [18] it was -0.238. The same compound came in with a z-score in assay [2] of 0.295. Also, the composite Z-score in [11] was -0.14 (inactive).
`C#CCCCON=C1[C@H]2CCn3c(=O)n([C@@H](CC)c4ccccc4)c(=O)n3[C@H]2[C@H](O)[C@@H]2O[C@H]12`: the composite z-score in [1] is -0.194; in assay [3], 0.0878; in assay [4] it was -0.184; in [5] it was -0.483; in assay [6], -0.0799; in assay [7] it was -0.0295. Further, the composite z-score in assay [8] is -0.35; in [9], -0.0356; in assay [10], -0.151; with Albumin (Bos taurus) it was 0.0481; in assay [12], -0.0918; in [13] it was -0.0745. In addition, the composite z-score was 0.59 in assay [14]; 0.219 in assay [15]; -0.131 in assay [16]; 0.113 in the assay with Sam68 (KHDRBS1); 0.0573 in assay [17]; 0.154 in [18]. Moreover, the z-score in assay [2] was -3.43. The composite Z-score in assay [11] was -0.15 (inactive).
With `O=C1C2=CC[C@H]3C(=O)N(C[C@@H]4CCCO4)C(=O)[C@H]3[C@H]2[C@H](O)[C@@H]2O[C@H]12`, the composite z-score in assay [1] was 0.0207; in assay [3], 0.153; in assay [4], -0.248; in assay [5], -1.13; in assay [6] it was -0.219; in assay [7] it was 0.0121. Further, the composite z-score in [8] was -0.158; in assay [9] it was 0.518; in assay [10], 0.395; with Albumin (Bos taurus) it was 0.335; in assay [12], -0.183; in [13] it was -0.0928. In addition, the composite z-score in [14] was -0.145; in assay [15], -0.534; in assay [16] it was -0.246; in the assay on Sam68 (KHDRBS1), 0.244; in [17] it was 0.362; in assay [18] it was 0.397. This compound came in with a z-score in assay [2] of -4.56. For the same compound, the composite Z-score in [11] was -0.275 (inactive).
